# Of roughly 8,800 targets only a part is listed; those with a hit were picked by preference. About 0.5% of all pairs of compound and target were hits. A number with no mark means an inactive call.
# Key:
# Assay in all cases: log2 fold change, soluble protein after heating vs DMSO (PISA); higher = thermal stabilisation; K562 lysate, 10 uM; active = over 0.2 and 3.5 SD of the protein, either way, in both replicates (recomputed)
# alvocidib = compound: CN1CC[C@H](c2c(O)cc(O)c3c(=O)cc(-c4ccccc4Cl)oc23)[C@H](O)C1 [alvocidib]
# In short: (§1)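 Thermal stability, expressed as log-two fold change relative to solvent controls, is given from duplicates. Crude K562 extract in PBS pH 7.4 with 1 mM MgCl2, at 1 mg/mL protein, was treated with 10 μM compound for 30 min and heated in aliquots for 3 min across 48°C-58°C. After pooling, adjustment to 0.5% NP-40 at 4°C and centrifugation at 21,000xg for 90 min, supernatant protein was measured by TMTpro 16plex LC-MS/MS with channel sums equalised.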
# Tubastatin A = compound: CN1CCc2c(c3ccccc3n2Cc2ccc(C(=O)NO)cc2)C1 [Tubastatin A]
# In short: as §1
# [1] = compound: CNC(=O)C1=CC=CC=C1NC2=NC(=NC=C2Cl)NC3=C(C=C(C=C3)N4CCOCC4)OC
# In short: as §1
# defactinib = compound: CNC(=O)c1ccc(Nc2ncc(C(F)(F)F)c(NCc3nccnc3N(C)S(C)(=O)=O)n2)cc1 [defactinib]
# In short: as §1
# [2] = compound: CNc1nc(-c2ccc3c(N)n[nH]c3c2)cc(N2C[C@@H](C(=O)NC3CCCCC3)CC[C@H]2C)n1
# In short: as §1
# encorafenib = compound: COC(=O)N[C@@H](C)CNc1nccc(-c2cn(C(C)C)nc2-c2cc(Cl)cc(NS(C)(=O)=O)c2F)n1 [encorafenib]
# In short: as §1
# [3] = compound: COC(=O)[C@H](CCSC)NC(=O)C1=C(C=C(C=C1)NC[C@H](CS)N)C2=CC=CC=C2
# In short: as §1
# alisertib = compound: COc1cc(Nc2ncc3c(n2)-c2ccc(Cl)cc2C(c2c(F)cccc2OC)=NC3)ccc1C(=O)O [alisertib]
# In short: as §1
# [4] = compound: COc1cc2nc(-c3cc(F)ccc3O)nc(N[C@@H]3CNC[C@H]3C(C)(C)O)c2cc1OC
# In short: as §1
# gefitinib = compound: COc1cc2ncnc(Nc3ccc(F)c(Cl)c3)c2cc1OCCCN1CCOCC1 [gefitinib]
# In short: as §1
# lapatinib = compound: CS(=O)(=O)CCNCc1ccc(-c2ccc3ncnc(Nc4ccc(OCc5cccc(F)c5)c(Cl)c4)c3c2)o1 [lapatinib]
# In short: as §1
# pictilisib = compound: CS(=O)(=O)N1CCN(Cc2cc3nc(-c4cccc5[nH]ncc45)nc(N4CCOCC4)c3s2)CC1 [pictilisib]
# In short: as §1
# crizotinib = compound: C[C@@H](Oc1cc(-c2cnn(C3CCNCC3)c2)cnc1N)c1c(Cl)ccc(F)c1Cl [crizotinib]
# In short: as §1
# [5] = compound: C[C@H](C1=CC=C(C=C1)C(=O)NC2=C3C=CNC3=NC=C2)N
# In short: as §1
# duvelisib = compound: C[C@H](Nc1ncnc2nc[nH]c12)c1cc2cccc(Cl)c2c(=O)n1-c1ccccc1 [duvelisib]
# In short: as §1
# gandotinib = compound: Cc1cc(Nc2cc(CN3CCOCC3)c3nc(C)c(Cc4ccc(Cl)cc4F)n3n2)n[nH]1 [gandotinib]
# In short: as §1
# tozasertib = compound: Cc1cc(Nc2cc(N3CCN(C)CC3)nc(Sc3ccc(NC(=O)C4CC4)cc3)n2)n[nH]1 [tozasertib]
# In short: as §1
# bafetinib = compound: Cc1ccc(NC(=O)c2ccc(CN3CC[C@H](N(C)C)C3)c(C(F)(F)F)c2)cc1Nc1nccc(-c2cncnc2)n1 [bafetinib]
# In short: as §1
# [6] = compound: Cc1cccc(CC(=O)N2CCc3c2ccc(-c2cn(C)c4ncnc(N)c24)c3F)n1
# In short: as §1
# doramapimod = compound: Cc1ccc(-n2nc(C(C)(C)C)cc2NC(=O)Nc2ccc(OCCN3CCOCC3)c3ccccc23)cc1 [doramapimod]
# In short: as §1
# Sequence of UniProt O94880 (O94880 whole entry, looked up): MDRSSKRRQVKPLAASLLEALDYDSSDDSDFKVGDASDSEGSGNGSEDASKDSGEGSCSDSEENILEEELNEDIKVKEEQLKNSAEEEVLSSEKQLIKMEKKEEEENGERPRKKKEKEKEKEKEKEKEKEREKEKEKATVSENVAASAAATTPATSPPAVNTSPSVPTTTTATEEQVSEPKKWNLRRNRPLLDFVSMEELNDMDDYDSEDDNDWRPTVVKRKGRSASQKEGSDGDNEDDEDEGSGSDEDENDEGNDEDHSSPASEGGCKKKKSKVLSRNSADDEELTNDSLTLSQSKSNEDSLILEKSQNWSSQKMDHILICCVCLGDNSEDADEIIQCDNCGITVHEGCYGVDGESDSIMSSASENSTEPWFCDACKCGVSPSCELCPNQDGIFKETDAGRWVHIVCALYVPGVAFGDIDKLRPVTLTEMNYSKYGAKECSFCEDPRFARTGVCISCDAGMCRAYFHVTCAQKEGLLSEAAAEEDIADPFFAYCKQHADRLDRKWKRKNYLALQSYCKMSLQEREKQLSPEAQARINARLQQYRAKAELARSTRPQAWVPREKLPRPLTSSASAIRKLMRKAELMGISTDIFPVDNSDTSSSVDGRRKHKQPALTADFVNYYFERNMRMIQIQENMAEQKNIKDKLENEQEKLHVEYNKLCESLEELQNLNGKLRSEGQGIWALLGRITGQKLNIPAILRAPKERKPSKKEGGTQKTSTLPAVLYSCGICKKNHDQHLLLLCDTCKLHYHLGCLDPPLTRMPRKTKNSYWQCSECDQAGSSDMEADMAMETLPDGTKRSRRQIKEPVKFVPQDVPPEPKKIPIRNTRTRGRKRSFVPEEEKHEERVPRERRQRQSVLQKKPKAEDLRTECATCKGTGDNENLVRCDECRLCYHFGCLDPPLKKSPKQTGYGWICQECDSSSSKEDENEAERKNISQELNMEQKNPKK
# Sequence of UniProt P45877 (P45877 whole entry, looked up): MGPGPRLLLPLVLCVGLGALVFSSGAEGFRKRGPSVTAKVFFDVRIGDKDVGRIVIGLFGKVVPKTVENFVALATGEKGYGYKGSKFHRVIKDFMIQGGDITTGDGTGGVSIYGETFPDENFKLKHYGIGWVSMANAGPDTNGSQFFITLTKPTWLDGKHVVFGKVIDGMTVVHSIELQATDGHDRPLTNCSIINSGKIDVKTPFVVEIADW
# Sequence of UniProt Q05397 (Q05397 whole entry, looked up): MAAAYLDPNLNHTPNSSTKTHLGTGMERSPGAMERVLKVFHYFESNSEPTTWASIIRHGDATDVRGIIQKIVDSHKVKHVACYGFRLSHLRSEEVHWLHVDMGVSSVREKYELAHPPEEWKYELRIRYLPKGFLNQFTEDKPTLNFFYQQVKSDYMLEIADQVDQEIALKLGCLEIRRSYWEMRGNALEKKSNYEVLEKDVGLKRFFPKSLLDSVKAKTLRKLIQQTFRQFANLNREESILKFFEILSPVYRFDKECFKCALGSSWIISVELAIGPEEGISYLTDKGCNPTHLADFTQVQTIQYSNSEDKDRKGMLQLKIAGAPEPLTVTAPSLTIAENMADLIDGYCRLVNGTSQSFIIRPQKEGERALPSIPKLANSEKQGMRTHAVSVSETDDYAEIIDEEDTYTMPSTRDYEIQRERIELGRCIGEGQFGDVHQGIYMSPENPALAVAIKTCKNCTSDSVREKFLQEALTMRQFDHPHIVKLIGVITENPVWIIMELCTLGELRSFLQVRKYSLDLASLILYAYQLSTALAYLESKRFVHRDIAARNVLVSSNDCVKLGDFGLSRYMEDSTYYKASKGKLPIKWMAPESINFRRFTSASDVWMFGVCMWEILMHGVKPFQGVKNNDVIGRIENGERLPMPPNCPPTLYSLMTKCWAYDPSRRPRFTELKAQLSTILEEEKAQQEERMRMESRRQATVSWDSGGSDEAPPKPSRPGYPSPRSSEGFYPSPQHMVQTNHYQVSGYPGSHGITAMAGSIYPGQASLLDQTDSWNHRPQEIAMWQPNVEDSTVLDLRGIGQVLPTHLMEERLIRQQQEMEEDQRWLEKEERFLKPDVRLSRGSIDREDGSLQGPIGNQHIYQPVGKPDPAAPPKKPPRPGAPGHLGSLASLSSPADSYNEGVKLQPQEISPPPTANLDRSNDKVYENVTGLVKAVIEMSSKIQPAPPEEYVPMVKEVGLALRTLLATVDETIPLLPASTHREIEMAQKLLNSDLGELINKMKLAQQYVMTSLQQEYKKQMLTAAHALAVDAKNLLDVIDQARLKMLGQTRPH
# Sequence of UniProt Q9BRQ0 (Q9BRQ0 whole entry, looked up): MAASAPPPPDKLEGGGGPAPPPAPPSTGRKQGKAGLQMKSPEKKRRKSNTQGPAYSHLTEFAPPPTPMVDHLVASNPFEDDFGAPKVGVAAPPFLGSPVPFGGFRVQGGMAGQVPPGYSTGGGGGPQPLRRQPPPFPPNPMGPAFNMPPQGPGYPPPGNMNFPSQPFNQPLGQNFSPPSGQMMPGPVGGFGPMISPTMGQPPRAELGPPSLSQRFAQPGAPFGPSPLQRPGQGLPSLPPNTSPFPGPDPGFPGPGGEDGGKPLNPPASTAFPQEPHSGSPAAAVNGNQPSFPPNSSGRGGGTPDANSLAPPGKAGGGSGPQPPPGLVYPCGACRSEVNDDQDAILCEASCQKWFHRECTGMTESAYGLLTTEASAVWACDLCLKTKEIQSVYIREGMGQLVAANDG
# Sequence of UniProt Q9BSG0 (Q9BSG0 whole entry, looked up): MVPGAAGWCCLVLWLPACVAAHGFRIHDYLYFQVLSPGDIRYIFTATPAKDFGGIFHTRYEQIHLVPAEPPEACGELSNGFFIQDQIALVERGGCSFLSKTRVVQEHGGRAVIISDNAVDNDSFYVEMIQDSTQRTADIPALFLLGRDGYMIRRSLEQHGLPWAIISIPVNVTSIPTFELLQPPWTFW
# Sequence of UniProt Q14289 (Q14289 whole entry, looked up): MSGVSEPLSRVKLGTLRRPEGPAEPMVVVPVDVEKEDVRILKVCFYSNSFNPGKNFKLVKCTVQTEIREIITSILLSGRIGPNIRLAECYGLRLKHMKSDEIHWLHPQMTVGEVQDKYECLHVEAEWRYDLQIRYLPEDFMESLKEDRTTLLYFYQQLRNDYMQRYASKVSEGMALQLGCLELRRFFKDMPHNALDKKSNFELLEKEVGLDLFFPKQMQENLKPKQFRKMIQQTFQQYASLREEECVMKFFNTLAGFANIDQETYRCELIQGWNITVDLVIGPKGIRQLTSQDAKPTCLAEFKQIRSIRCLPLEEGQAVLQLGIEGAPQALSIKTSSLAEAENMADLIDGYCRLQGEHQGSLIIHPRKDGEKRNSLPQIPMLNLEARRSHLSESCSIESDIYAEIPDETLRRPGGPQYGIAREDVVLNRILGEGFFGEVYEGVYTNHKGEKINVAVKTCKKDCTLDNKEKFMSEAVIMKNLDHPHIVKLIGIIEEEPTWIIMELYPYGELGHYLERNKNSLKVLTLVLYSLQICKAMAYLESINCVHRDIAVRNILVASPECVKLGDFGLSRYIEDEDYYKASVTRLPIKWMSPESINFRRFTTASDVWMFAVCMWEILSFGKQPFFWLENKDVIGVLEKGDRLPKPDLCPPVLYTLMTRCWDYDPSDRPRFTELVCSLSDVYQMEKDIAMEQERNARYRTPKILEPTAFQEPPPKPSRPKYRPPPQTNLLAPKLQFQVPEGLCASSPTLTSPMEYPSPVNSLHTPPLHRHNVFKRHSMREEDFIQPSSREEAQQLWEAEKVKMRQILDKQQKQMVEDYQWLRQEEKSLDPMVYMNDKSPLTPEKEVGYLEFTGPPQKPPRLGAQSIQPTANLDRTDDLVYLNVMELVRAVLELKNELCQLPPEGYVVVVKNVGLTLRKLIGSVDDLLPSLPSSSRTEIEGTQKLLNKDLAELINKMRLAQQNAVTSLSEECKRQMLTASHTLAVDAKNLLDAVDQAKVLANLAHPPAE
# Sequence of UniProt O60927 (O60927 whole entry, looked up): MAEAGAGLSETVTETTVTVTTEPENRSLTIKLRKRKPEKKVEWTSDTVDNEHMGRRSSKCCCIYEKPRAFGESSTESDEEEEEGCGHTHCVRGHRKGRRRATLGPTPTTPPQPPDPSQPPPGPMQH
# Sequence of UniProt P48736 (P48736 whole entry, looked up): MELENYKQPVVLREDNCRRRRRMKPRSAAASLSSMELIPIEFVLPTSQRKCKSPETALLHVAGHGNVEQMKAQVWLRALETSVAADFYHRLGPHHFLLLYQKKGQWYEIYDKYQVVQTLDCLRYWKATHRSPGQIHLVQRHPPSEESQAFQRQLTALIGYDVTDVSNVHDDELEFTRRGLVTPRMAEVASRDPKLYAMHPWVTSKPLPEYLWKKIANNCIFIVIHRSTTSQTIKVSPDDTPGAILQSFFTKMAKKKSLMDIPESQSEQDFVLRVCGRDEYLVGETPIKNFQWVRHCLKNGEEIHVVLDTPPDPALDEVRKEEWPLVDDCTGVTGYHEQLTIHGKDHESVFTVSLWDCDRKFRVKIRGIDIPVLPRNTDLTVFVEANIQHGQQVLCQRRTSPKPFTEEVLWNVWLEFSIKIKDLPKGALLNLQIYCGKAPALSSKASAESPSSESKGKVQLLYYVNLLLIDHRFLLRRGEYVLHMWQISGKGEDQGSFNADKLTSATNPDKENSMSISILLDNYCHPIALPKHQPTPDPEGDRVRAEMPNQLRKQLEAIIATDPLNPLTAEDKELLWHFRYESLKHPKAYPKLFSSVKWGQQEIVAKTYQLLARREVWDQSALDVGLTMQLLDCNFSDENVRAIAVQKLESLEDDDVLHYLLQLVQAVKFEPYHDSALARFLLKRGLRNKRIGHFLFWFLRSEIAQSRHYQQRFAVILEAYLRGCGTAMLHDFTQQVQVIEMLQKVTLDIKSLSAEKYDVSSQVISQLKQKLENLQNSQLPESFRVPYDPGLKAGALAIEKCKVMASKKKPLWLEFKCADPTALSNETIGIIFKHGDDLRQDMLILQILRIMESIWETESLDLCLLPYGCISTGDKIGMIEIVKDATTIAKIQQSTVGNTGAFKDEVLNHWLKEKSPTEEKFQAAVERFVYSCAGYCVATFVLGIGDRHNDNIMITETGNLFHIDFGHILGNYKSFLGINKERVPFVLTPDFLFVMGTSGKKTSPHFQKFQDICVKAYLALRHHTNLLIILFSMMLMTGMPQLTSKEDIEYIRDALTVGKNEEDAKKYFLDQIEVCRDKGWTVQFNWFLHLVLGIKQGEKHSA
Target,log2 fold change (alvocidib),log2 fold change (Tubastatin A),log2 fold change [1],log2 fold change (defactinib),log2 fold change [2],log2 fold change (encorafenib),log2 fold change [3],log2 fold change (alisertib),log2 fold change [4],log2 fold change (gefitinib),log2 fold change (lapatinib),log2 fold change (pictilisib),log2 fold change (crizotinib),log2 fold change [5],log2 fold change (duvelisib),log2 fold change (gandotinib),log2 fold change (tozasertib),log2 fold change (bafetinib),log2 fold change [6],log2 fold change (doramapimod)
PTK2 (UniProt Q05397),0.02,-0.033,0.54 (active),0.518 (active),-0.055,-0.057,-0.126,0.17,0.113,-0.022,-0.116,0.038,0.414,0.007,-0.076,0.396,0.026,-0.008,-0.117,
PHKG1 isoform 2 (UniProt Q16816),-0.057,0.053,0.929 (active),0.196,-0.118,0.123,-0.078,-0.185,0.763,0.202,-0.166,,0.305,-0.553,-0.042,0.655,-0.172,,0.216,0.038
PDXDC1 (UniProt Q6P996),-0.005,-0.065,-0.007,0.034,0.088,0.058,0.085,0.049,-0.006,0.032,-0.025,-0.019,-0.056,-0.011,0.019,0,0.01,-0.128,0.062,0.007
POLR2F (UniProt P61218),0.272,-0.07,0.031,0.085,0.2,-0.036,-0.02,0.065,0.003,-0.097,0.036,-0.062,-0.024,1.12 (active),-0.018,-0.166,0.156,-0.076,-0.189,0.025
PIK3CG (UniProt P48736),-0.033,-0.044,0.04,0.009,-0.015,0.046,0.041,0.001,,,,,-0.128,-0.158,0.183,0.14,-0.038,-0.111,0.075,0.04
PRADC1 (UniProt Q9BSG0),-0.141,0.04,-0.126,,0.059,,,0.109,0.212,-0.071,-0.088,0.091,0.075,0.166,-0.069,-0.002,,-0.149,-0.087,-0.041
PPP1R11 (UniProt O60927),0.048,0.077,0.011,,-0.001,0.051,-0.027,-0.081,-0.041,-0.09,0.01,-0.016,-0.069,0.153,-0.054,-0.048,0.022,0.099,-0.071,-0.022
PRR4 (UniProt Q16378),-0.033,0.181,0.215,0.08,,-0.396,0.126,0.075,-0.011,0.026,0.047,,,0.291,,-0.34,0.412,,0.252,
"PPT2, A0A140T9Y1",,,,,,,,-0.144,,0.006,,,,,,,,,,
PHF14 (UniProt O94880),,0.01,,-0.012,0.02,-0.014,0.1,0.044,-0.069,-0.042,0.199,-0.049,,,0.024,,-0.117,-0.013,,
PICALM (UniProt H0YCY1),,,-0.018,,,,,,,,,,,,,,,,,
PCBP2 (UniProt F8W0G4),,-0.009,0.01,0.044,0.033,0.125,-0.006,0.192,,0.028,,0.087,,,0.358,,-0.069,-0.223,,
PIAS2 (UniProt O75928),,-0.092,0.006,-0.348,-0.002,0.006,-0.041,-0.021,,-0.091,,,-0.045,,0.075,,0.048,,,-0.007
POLR2F (UniProt U3KPV3),,,,,-0.059,0.177,-0.182,,,,,,,,0.012,,0.109,,,
PTK2B (UniProt Q14289),,-0.071,0.401 (active),0.315,-0.063,-0.048,-0.007,0.093,0.103,-0.056,-0.075,-0.043,,-0.026,-0.034,0.385 (active),0.019,0.098,-0.05,
"PDIA4, A0A499FI48",0.336,,,,-0.003,,,,,,,,-0.063,1.32 (active),-0.101,-0.18,,,-0.154,-0.039
PYGO2 (UniProt Q9BRQ0),0.01,-0.019,0.032,,0.131,-0.031,-0.121,-0.011,,-0.026,,-0.038,0.067,0.014,-0.046,0.078,-0.076,-0.046,-0.022,0.032
PLXND1 (UniProt Q9Y4D7),,0.111,0.015,,-0.123,,,0.046,,0.313,,0.018,0.067,,-0.031,,,-0.461 (active),,0.171
PPIC (UniProt P45877),-0.031,0.089,0.024,0.077,-0.052,,,0.004,,0.103,,-0.003,-0.131,-0.078,-0.095,-0.042,,-0.061,0.079,0.086
PPP1R14C (UniProt Q8TAE6),-0.045,-0.033,,-0.002,-0.14,0.064,0.014,-0.044,-0.04,0.032,-0.044,-0.025,,-0.022,0.121,0.358 (active),0.08,0.041,0.336,

# From the supplement of paper PMC10849652
